Data taken from the supplement of paper PMC13380429.

How the values were obtained:
[1] = tested on: Vero E6 infected with SARS-CoV-2; experiment: morphology score (similarity to uninfected cells); higher = more like uninfected cells; conditions: 24 h
[2] = tested on: Vero E6 infected with SARS-CoV-2; experiment: SARS-CoV-2 infection rate relative to infected DMSO; higher = more infection, active = 60 or less; conditions: 24 h

Structure (SMILES): CCS(=O)(=O)N1CCN(c2ccc(Nc3ncc(C(N)=O)c(NC4CC4)n3)cc2)CC1 (10 µM)
- morphology score [1]: 0.439
- SARS-CoV-2 infection rate [2]: 123% (inactive)

Structure (SMILES): CCCC(C)C1(CC)C(=O)NC(=S)NC1=O (stereo not drawn) [thiopental] (10 µM)
- morphology score [1]: 0.132
- SARS-CoV-2 infection rate [2]: 110% (inactive)

Structure (SMILES): CN1CCN(CCCN2c3ccccc3Sc3ccc(Cl)cc32)CC1 [prochlorperazine] (10 µM)
- morphology score [1]: 0.742
- SARS-CoV-2 infection rate [2]: 27.5% (active)

Structure (SMILES): CC(C)OC(=O)OCOP(=O)(CO[C@H](C)Cn1cnc2c(N)ncnc21)OCOC(=O)OC(C)C [tenofovir-disoproxil] (10 µM)
- morphology score [1]: -0.00661
- SARS-CoV-2 infection rate [2]: 116% (inactive)
